# Columns and labels:
# [1] = test system: Vero E6 infected with SARS-CoV-2; experiment: morphology score (similarity to uninfected cells); higher = more like uninfected cells; settings: 24 h
# [2] = test system: Vero E6 infected with SARS-CoV-2; experiment: SARS-CoV-2 infection rate relative to infected DMSO; higher = more infection, active = 60 or less; settings: 24 h
SMILES,morphology score [1],SARS-CoV-2 infection rate [2]
Clc1ccc(C2(c3ccc(-c4cn[nH]c4)cc3)CCNCC2)cc1 (0.833333 µM),0.29,112% (inactive)
O=C(NCCN1CCN(c2ncccn2)CC1)C12CC3CC(CC(C3)C1)C2 [adatanserin] (10 µM),0.159,109% (inactive)
CC(=O)[C@H]1CC[C@H]2[C@@H]3CC=C4C[C@@H](OC(=O)CCC(=O)O)CC[C@]4(C)[C@H]3CC[C@]12C [pregnenolone-succinate] (10 µM),-0.0431,104% (inactive)
Cc1[nH]c2ccc(Cl)cc2c1C1=CCNCC1 (10 µM),0.432,76% (inactive)
COc1cc2nc(N3CCN(C(=O)COc4c(OC)cccc4C(C)C)CC3)nc(N)c2cc1OC (10 µM),-0.065,92.5% (inactive)
C[C@H](NC(=O)/C(C#N)=C/c1cccc(Br)n1)c1ccccc1 (0.833333 µM),-0.0278,118% (inactive)
COc1cc(OC)cc(-c2ccc3c(-c4ccc(F)cc4)n[nH]c3n2)c1 (10 µM),0.102,106% (inactive)
CC(=O)OCC(=O)[C@H]1CC[C@H]2[C@@H]3CC[C@H]4C[C@H](O)CC[C@]4(C)[C@H]3C(=O)C[C@]12C [alfadolone-acetate] (10 µM),-0.231,116% (inactive)
Cc1ncc[nH]1 [2-methylimidazole] (10 µM),0.049,95% (inactive)
C[C@H](N)Cc1cccc(O)c1 [gepefrine] (10 µM),-0.0218,106% (inactive)
C/C(O)=C(\C#N)C(=O)Nc1ccc(C(F)(F)F)cc1 [teriflunomide] (10 µM),0.0341,108% (inactive)
N#Cc1c(N)nc(SCc2csc(-c3ccc(Cl)cc3)n2)c(C#N)c1-c1ccc(OCCO)cc1 [capadenoson] (10 µM),-0.145,115% (inactive)
CCCCc1nc2cc(/C=C/C(=O)NO)ccc2n1CCN(CC)CC (10 µM),-0.146,109% (inactive)
CC(=O)OC[C@H]1O[C@@](COC(C)=O)(O[C@H]2O[C@H](COC(C)=O)[C@@H](OC(C)=O)[C@H](OC(C)=O)[C@H]2OC(C)=O)[C@@H](OC(C)=O)[C@@H]1OC(C)=O [sucrose-octaacetate] (10 µM),0.0471,103% (inactive)
N[C@@H](C(=O)N[C@@H]1C(=O)N2C(C(=O)O)=C(Cl)CC[C@H]12)c1ccccc1 [loracarbef] (10 µM),0.167,101% (inactive)
CN1CCN(Cc2ccc(-c3cnc4[nH]cc(-c5ccc6[nH]ccc6c5)c4c3)cc2)CC1 (0.833333 µM),0.84,61% (inactive)
O=C(O)c1cccnc1Nc1cccc(C(F)(F)F)c1 [niflumic-acid] (10 µM),0.127,104% (inactive)

SMILES,morphology score [1],SARS-CoV-2 infection rate [2]
Cn1c(=O)c2c(ncn2CC(O)CO)n(C)c1=O (stereo unspecified) [dyphylline] (10 µM),0.0342,96% (inactive)
CC(C)(C)NC(=O)[C@@H]1C[C@@H]2CCCC[C@@H]2CN1C[C@@H](O)[C@H](Cc1ccccc1)NC(=O)[C@H](CC(N)=O)NC(=O)c1ccc2ccccc2n1 [saquinavir] (10 µM),0.0775,106% (inactive)
CN1C(C)(C)CCCC1(C)C [pempidine] (10 µM),0.0949,96% (inactive)
COC[C@H](NC(=O)c1cnc(C)s1)C(=O)N[C@@H](COC)C(=O)N[C@@H](Cc1ccccc1)C(=O)[C@@]1(C)CO1 [oprozomib] (0.833333 µM),-0.312,108% (inactive)
O=C1CC2(CCCC2)CC(=O)N1CCCCNC[C@H]1COc2ccccc2O1 (racemic) (10 µM),-0.0862,108% (inactive)
CNc1cc2c(Nc3cccc(Br)c3)ncnc2cn1 (10 µM),-0.276,112% (inactive)
COc1ccc2c(c1)C(=O)N(CCc1ccc(S(=O)(=O)NC(=O)NC3CCCCC3)cc1)C(=O)C2(C)C [gliquidone] (10 µM),0.283,98.5% (inactive)
COCCOc1cnc2ccn([C@H](C)c3nnc4c(F)cc(-c5cnn(C)c5)cn34)c(=O)c2c1 (10 µM),0.0816,105% (inactive)
C[C@H](CCC(=O)NCCS(=O)(=O)O)[C@H]1CC[C@H]2[C@@H]3[C@H](O)C[C@@H]4C[C@H](O)CC[C@]4(C)[C@H]3C[C@H](O)[C@]12C [taurocholate] (10 µM),-0.0884,116% (inactive)
COc1ccc2c(c1)/C(=C/c1cnc[nH]1)C(=O)N2 (0.833333 µM),-0.0607,109% (inactive)
Cn1c2c(c3ccccc31)CCNCC2 (10 µM),0.0193,103% (inactive)
CC(C)c1cc(CNc2nc(Nc3cc(C4CC4)[nH]n3)cc(N3CCN(C)CC3)n2)on1 (10 µM),-0.0949,112% (inactive)
C/C(=C\C(=O)OCCCCCCCCC(=O)O)C[C@@H]1OC[C@H](C[C@@H]2O[C@H]2[C@@H](C)[C@H](C)O)[C@@H](O)[C@H]1O [mupirocin] (10 µM),0.0465,110% (inactive)
O=S(=O)(O)c1cc(O)ccc1O [etamsylate] (10 µM),0.0853,94.5% (inactive)
COC(=O)[C@H]1[C@H]2C[C@@H]3c4[nH]c5cc(OC)ccc5c4CCN3C[C@H]2C[C@@H](OC(=O)c2cc(OC)c(OC)c(OC)c2)[C@@H]1OC [reserpine] (10 µM),0.127,110% (inactive)
Fc1ccc(Cn2c(NC3CCNCC3)nc3ccccc32)cc1 [tecastemizole] (10 µM),-0.00173,111% (inactive)
